High-throughput results (PubChem)
HCV inhibitor: qHTS Assay for Inhibitors of Hepatitis C Virus (HCV) | Huh7.5.1 HCVcc-Cre infection, luciferase reporter, 44 h | Potency, µM (highest dose often 41.8 µM), for the others: top-dose activity change, negative = inhibition, usual class: inhibitors | 3.4% of 340,000 active | AID 651820, 2012; active = well fitted inhibition curve with a large enough effect; inconclusive = small, poorly fitted or top-dose-only effect, or another doubt; inactive = no such curve, though single readings can be large or run the other way; also: potency is read from the fitted curve at half-maximal effect
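HCVcc-Cre virus at an moi near 0.5 was added right after compound to cells cultured 4 h from seeding (1,000 cells/well). Luciferase activity was determined 44 h later, 15 min after substrate addition at RT.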
FMDV inh: High Throughput Screening for Foot and Mouth Disease Virus Antivirals; 1.2% of 410,000 active; AID 1159524, 2015; FMDV antiviral cell-based qHTS; Potency, µM (doses to about 57.9 µM), inactives show top-dose activity change, negative = inhibition, usual class: inhibitors; calls by dose curve; tested in HEK293T cells; also: read-out not given here; potency is read from the fitted curve at half-maximal effect; nearly all actives have a fitted effect of over 45% in size
LASV entry inh: qHTS for Inhibitors of binding or entry into cells for Lassa Virus; Lassa virus pseudotype entry inhibition, cell reporter; Potency, µM (series often up to 37.9 µM), without a hit: top-dose activity change, negative = inhibition, hits mostly inhibitors; 1.2% of 300,000 active; AID 540256, 2011; calls by dose curve; tested in HEK293 cells; also: potency is read from the fitted curve at half-maximal effect; nearly all actives have a fitted effect of over 50% in size
MARV entry inh: qHTS for inhibitors of binding or entry into cells for Marburg Virus; Marburg virus pseudotyped entry inhibition, cell reporter; Potency, µM (series often up to 37.8 µM), inactives show at the top dose activity change, negative = inhibition, usual class: inhibitors; 1.8% of 300,000 active; AID 540276, 2011; calls by dose curve; tested in HEK293 cells; also: potency is read from the fitted curve at half-maximal effect
HCMV antiviral: qHTS Assay for inhibitors of the human cytomegalovirus (HCMV). HFF cells, HCMV-luciferase reporter, 72 h; active compounds read low. activity change, negative = inhibition, % at 57.5 µM. 4.5% of 410,000 active. AID 1259415, 2018; in the data active = activity change below about -60%; inconclusive = no clear call, values can overlap the other calls; inactive = above about -39%
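Screen run at 2 compound doses on HFFs infected with reporter HCMV, MOI 1 PFU/cell. Luciferase activity from cell lysates at 72 h post infection gave inhibition relative to buffer-only and Salinomycin wells.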
Numbers without * were called inactive; ? = inconclusive; · = no result given; + = active, no number; [ ] = remark or other dose. Most compounds without a hit are left out; they make up all but 7.9% or so of the library. % is scaled to controls: 0 for no effect and ±100 for the full control effect.

SMILES	HCV inhibitor	FMDV inh	LASV entry inh	MARV entry inh	HCMV antiviral
O=S(=O)(NCC(c1ccco1)S(=O)(=O)c1ccccc1)c1cc(F)ccc1F (stereo not given)	·	59.2%	0.6%[46.1 µM]	·	-68.6*
Cc1ccc(NNC(=O)c2ccno2)c(C)c1	?	-10.4%	?	8.91µM*	-14.7
Nc1nc(NCc2ccco2)nc(N2CCCCC2)c1[N+](=O)[O-]	-4.8%	-22.3%	0.7%	10µM*	24.2
COc1ccc(OC)c(S(=O)(=O)N(C)CC(=O)Nc2cc(Cl)ccc2OC)c1	11.2µM*	?	-2.3%	-23.5%[46.1 µM]	5.2
O=C(NNC(=O)c1ccc(NC(=O)c2ccccc2)cc1)Nc1ccccc1	0.8%	-5.7%	·	·	-61.8*
COc1ccc(N2CCN(C(=O)CN(C3CCCCC3)S(C)(=O)=O)CC2)cc1	14.9%	-13.3%	-17.7%	?	?
COc1cc(=O)n2c(c1C(=O)N(C)Cc1nonc1C)CCN(CC1CC=CCC1)CC2 (stereo not given)	·	4.6%	·	·	·
O=C(Nc1ccc(S(=O)(=O)N2CCCC2)cc1)c1ccc(OCC2CCCO2)cc1 (stereo not given)	11.2µM*	17.8µM*	-6.1%	?	-87.8*
COc1ccc(CN=C(N)N=C(N)N)cc1Cl	?	-8.0%	?	-17.3%[14.2 µM]	?
COc1ccc(CN2CCOc3c(cc(-c4cccc(OC)n4)cc3OC)C2)c(O)c1	·	-1.7%	·	·	·
CC(OC(=O)c1cn(-c2ccccc2)nc1-c1cccnc1)C(N)=O (stereo not given)	17.4%	-3.2%	5.2%	-10.0%[46.1 µM]	-14.8
COc1cccc([C@@H]2NC(=O)CC=C[C@H](C)[C@H](c3cccc(OC)c3)NC(=O)CC=C[C@H]2C)c1	·	·	·	15.8%[14.2 µM]	·
Cc1cccc(N2CCN(C(=O)CS(=O)(=O)Cc3nc(-c4ccccc4F)oc3C)CC2C)c1 (stereo not given)	12.6µM*	35.5µM*	·	-9.8%	-31.0
O=C(NCc1ccccc1)C1=C[C@H](C2CCCCC2)C[C@H](OCc2ccc(CO)cc2)O1	13.9%	-3.9%	·	·	-83.6*
O=C1CN(C(=O)c2c(F)cccc2Cl)C(c2ccc(F)cc2)c2cc(Br)ccc2N1 (stereo not given)	·	-4.9%	?	-23.2%[46.1 µM]	-36.9
CC(C)c1ccc(NC(=O)CN(C)S(=O)(=O)c2ccc3c(c2)n(C)c(=O)c(=O)n3C)cc1	·	-15.6%	5.5%[46.1 µM]	12.5%[46.1 µM]	-11.9
O=C(N/N=C\c1cn(-c2ccccc2)nc1-c1ccccc1)c1ccc2c(c1)OCO2	12.6µM*	-10.0%	-15.7%	?	-12.8
O=C(CCCN1C(=O)/C(=C/c2ccc(F)cc2)SC1=S)NC1CCS(=O)(=O)C1 (stereo not given)	-7.0%	2.4%	·	·	-72.3*
NC(=O)Cc1ccccc1Oc1nccc(-c2c(-c3ccc(F)cc3)ncn2C2CCNCC2)n1	·	·	-15.5%	·	·
Cc1ccsc1C(=O)N(C)CC(=O)Nc1ccccc1Br	0.0%	-16.8%	12.2%	9.8%	-22.0
Clc1cccc(Cc2c(-c3ccco3)nc3ccc(Br)cn23)c1	·	25.1µM*	·	·	25.1
COc1cccc2c(Cl)c(CCCl)c(C)nc12	-20.2%	-4.3%	-26.5%[46.1 µM]	?	-68.5*
Cc1ccc(CN2CCC(CO)(CC3CCCCO3)CC2)o1 (stereo not given)	-1.5%	6.7%	5.5%	12.4%[46.1 µM]	15.7
CCCn1c(N)c(C(=O)CSc2nnc(N)s2)c(=O)[nH]c1=O	-3.7%	-23.6%	·	·	7.3
COC1=CC2C(=O)C([C@@H]3c4ccccc4C[C@]23C)C1(O)c1cccc(OC)c1 (stereo not given in full)	·	·	·	4.4%[14.2 µM]	·
SMILES	HCV inhibitor	FMDV inh	LASV entry inh	MARV entry inh	HCMV antiviral
Cc1occc1-c1nc(-c2ccccn2)no1	?	-39.5%	?	11.2µM*	159.9
C=CCN1c2ccccc2[C@]23C[C@@H](C(=O)OC)N(C(=O)Nc4ccc(C(F)(F)F)cc4)C2=NC(C(=O)OC)=C(C(=O)OC)[C@H]13	·	·	·	17.5%[14.2 µM]	·
O=C(CSc1ncnc2c1nnn2-c1ccc(F)cc1)NCC1CCCO1 (stereo not given)	-3.1%	15.8µM*	-17.8%	-28.8%	-12.7
c1csc(CNc2nc(CN3CCCC(c4nc5ccccc5o4)C3)nc3ccccc23)c1 (stereo not given)	·	7.6%	·	·	·
COCC(=O)Nc1cc(C(=O)N2CCCC2c2nccs2)c2c(c1)nc(-c1ccncc1)n2C (stereo not given)	·	-4.5%	·	·	·
Cc1ccccc1OCCc1c(C)[nH]c(=S)[nH]c1=O	-24.9%	?	?	?	-63.9*
Cc1[nH]n(-c2ccc([N+](=O)[O-])cc2)c(=O)c1C=NCCc1c(C)[nH]c2ccccc12	-2.7%	25.1µM*	7.6%	?	-10.4
CCOc1ccc(N(CC(=O)Nc2c(C)n(C)n(-c3ccccc3)c2=O)S(=O)(=O)c2ccc(F)cc2)cc1	·	1.0%	?	?	-66.2*
CCc1ccc(/C=N/NC(=O)c2cc(-c3ccncc3)nc3ccccc23)s1	?	-15.8%	?	?	-66.1*
CC(C)CCN1CCN(C2CCN(c3ccccc3)CC2)CC1CCO (stereo not given)	7.5%	-12.8%	·	·	-9.9
CCCCOc1ccccc1C(=O)Nc1onc2c1CCCC2	·	-8.4%	12.1%[46.1 µM]	19.0%[46.1 µM]	-18.8
CCOP(=O)(O)c1cccc(OCCOCCOc2cccc(P(=O)(O)OCC)c2)c1	9.8%	5.8%	·	·	22.5
COc1ccc(NC(=O)c2ccc(OC(=S)N(C)c3ccc(OC)cc3)cc2)cc1	-11.1%	-22.8%	-10.9%	?	-10.5
O=C(NCCCn1ccnc1)Nc1ccc(Cl)c(Cl)c1	7.2%	3.5%	-0.2%	-4.4%	-106.5*
CCCCn1c(N)c(N(CC(C)C)C(=O)CSc2n[nH]c(-c3ccc(C)cc3)n2)c(=O)[nH]c1=O	16.9%	5.4%	-9.0%	?	21.3
Cc1sc(NC(=O)CN2CCOCC2)nc1-c1ccc2c(c1)CCN2S(=O)(=O)c1ccccc1	?	·	?	13µM*	-95.8*
CCN(CC)C(=O)CSc1nnc2nnc3cc(C)ccc3n12	4.4%	-17.7%	3.2%[46.1 µM]	-13.1%[46.1 µM]	-66.8*
CCCCCCCc1cc2ccccc2c2c(C(C)=O)c(-c3ccccc3)c(C(=O)OC)n12	·	·	?	-16.1%[14.2 µM]	·
CNc1nnc(-c2ccc(C)cc2)c2ccccc12	?	-23.9%	7.94µM*	21.6%[46.1 µM]	?
CCCC(=O)Nc1ccc(C(=O)NNC(=O)c2cccc([N+](=O)[O-])c2)cc1	-3.1%	2.8%	13.6%	?	37.7
Cc1c(/C=N/NC(=O)C(NC(=O)c2ccc3c(c2)OCO3)C(C)C)c2ccccc2n1C (stereo not given)	11.2µM*	0.2%	?	?	-80.2*
COc1cc(OC)cc(C(=O)Nc2ccc(-n3cnnn3)c(C)c2)c1	7.08µM*	·	-0.2%	8.5%	-3.9
COc1ccc(-c2ocnc2C(=O)NCc2nn(-c3ccccc3)nc2C)cc1	2.51µM*	-49.7%	·	·	?
CCCCCC1=CC2=C(C(=O)OC)C(c3ccccc3)NC(=O)N2CC1 (stereo not given)	·	·	·	1.3%[14.2 µM]	·
O=C(CN1C(=O)C2CCCCN2c2ccc(C(=O)N3CCCC3)cc21)NCc1cccc(Cl)c1 (stereo not given)	·	28.9%	-15.9%[46.1 µM]	·	3.6
O=C(CSC(=S)N1CCCC1)NCC(=O)Nc1ccccc1Br	-12.9%	-2.5%	-3.6%	5.4%	-17.3
